Screening results deposited in PubChem BioAssay by several laboratories.
tim23-1 inh: inhibits growth of tim23-1 mutant yeast; AID 463212; S. cerevisiae tim23-1 growth, BacTiter-Glo luminescence, 24 h; actives 1.3% (n = 330,000); inhibition, % at 20 µM;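 active means growth inhibition of the mutant yeast at or above 50%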;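 further: temperature-sensitive mutant grown at 25 °C; plate controls were DMSO-treated mutant yeast for no effect and medium wells lacking yeast for full effect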
TIM10 inh: growth inhibitors of TIM10 yeast strain | S. cerevisiae TIM10 strain growth, BacTiter-Glo luminescence, 24 h | inhibition, % at 10 µM | actives 1.4% (n = 330,000);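 active means inhibition of 40% or more at the single tested concentration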;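 further: wild-type TIM10 isogenic control strain grown at permissive 25 °C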
Mot1-301 SUMO: SUMOylation pathway inhibition by Mot1-301 growth rescue. S. cerevisiae Mot1-301 growth rescue, ATP luminescence, 38.5C; percent above DMSO median, 100 means doubled. growth rescue, % at 18.8 µM. actives 1% (n = 320,000). AID 2716;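 active means every valid replicate shows activation above 250% relative to neutral control wells; inactive means the rest, any valid replicate at or below 250%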;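 further: OY570 slx delta 5 strain wells were the positive control but not used for scaling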
tim10-1 inh: tim10-1 yeast growth inhibition | S. cerevisiae tim10-1 ts strain growth, BacTiter-Glo, 24 h | inhibition, % at 20 µM | actives 2.2% (n = 330,000) | AID 463190;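 active means inhibition of at least 40%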;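 further: mutant grown at 25 °C; 0% = DMSO wells with yeast and 100% = wells holding no yeast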
PfHsp90 set2: inhibits growth of yeast expressing Plasmodium falciparum Hsp90; S. cerevisiae expressing PfHsp90, BacTiter-Glo ATP, 48 h; yeast lacking PDR1 and PDR3 efflux regulators; inhibition, % at 9.4 µM; actives 0.32% (n = 310,000); AID 504621;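 active means every replicate shows inhibition above about 80%, whatever the replicate mean, limit read from the data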;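 further: 0% = DMSO neutral controls and 100% = 20 µM radicicol positive controls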
Yeast Mot1 SUMO: SUMO pathway inhibitors in yeast Mot1-301 growth; S. cerevisiae Mot1-301 galactose growth, ATP luminescence, 24 h; -100 = growth of slx-deleted rescue strain; shares compounds with Mot1-301 SUMO; AID 493004; growth activity, percent, % at 42 µM; 2,300 tested, under 10 active;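 active means Signal drops as the depositor expects, and the fitted half-maximal dose is no more than ten times the top valid tested dose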;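 further: more negative values mean stronger growth rescue toward the control strain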
The depositor's hits bear a star; [ ] = another dose, or the depositor's remark. Rows were chosen to be rich in hits. Some 4.4% of all compounds tested hit in one or more screens of this group.

For Cc1n[nH]c(=O)c2c(NC(=O)COC(=O)Cc3ccc(Cl)cc3Cl)oc(C)c12 the results were tim23-1 inh 13.1, TIM10 inh 8.5, Mot1-301 SUMO 535.3*, tim10-1 inh -7.3, PfHsp90 set2 -0.9 and Yeast Mot1 SUMO 0.5[21 µM].
Screening Cc1ccc(-c2csc(NC(=O)CSc3nc(C)cs3)n2)cc1 returned tim23-1 inh 19.7, TIM10 inh 29.0, Mot1-301 SUMO 541.2*, tim10-1 inh 33.9 and Yeast Mot1 SUMO 0.1.
COc1ccc2c(c1)C(=O)N1[C@H]3c4cc(Br)ccc4OC[C@@H]3[C@H](c3ccccc3)[C@]1(C)C(=O)N2 was read as tim23-1 inh 39.2, TIM10 inh 4.9, Mot1-301 SUMO 22.1, tim10-1 inh 27.2 and PfHsp90 set2 1.2.
For COc1ccc([N+](=O)[O-])cc1NC(=O)CCS(=O)(=O)c1ccc(Br)cc1 the results were tim23-1 inh 17.8, TIM10 inh -6.3, Mot1-301 SUMO -2.7, tim10-1 inh 14.0 and PfHsp90 set2 -6.3.
Screening NS(=O)(=O)c1ccc(NC(=O)Nc2ccc3c(c2)OCO3)cc1 returned tim23-1 inh -6.4, TIM10 inh 1.5, Mot1-301 SUMO -32.8, tim10-1 inh -8.6 and PfHsp90 set2 -47.2.
Screening Cc1nc2ccccc2c2c(N)cccc12 returned PfHsp90 set2 3.5.
`CC(=O)c1c(N)[nH]c(-c2ccccc2)nc1=S` gave tim23-1 inh 19.2, TIM10 inh 2.8, Mot1-301 SUMO 886.3*, tim10-1 inh 25.6, PfHsp90 set2 14.3 and Yeast Mot1 SUMO 0.3.
`CC(C)C1=CC(=Nc2ccc(S(N)(=O)=O)cc2)C=C(C(C)C)C1=O` gave tim23-1 inh 37.0, TIM10 inh -4.8, Mot1-301 SUMO active, tim10-1 inh 26.6, PfHsp90 set2 10.9 and Yeast Mot1 SUMO -0.4.
`Cc1cccc(C)c1NC(=O)CNC(=O)C(C)NC(C)c1ccccc1Br` (centres undefined) gave tim23-1 inh -7.5, TIM10 inh 5.1, Mot1-301 SUMO 7.4, tim10-1 inh 1.9 and PfHsp90 set2 15.0.
`COc1ccc(N2CC(C(=O)NCCC3=CCCCC3)CC2=O)c(OC)c1` (centres undefined) gave tim23-1 inh -11.8, TIM10 inh -22.4, Mot1-301 SUMO 477.4, tim10-1 inh -73.6 and PfHsp90 set2 10.2.
For O=c1[nH]cnc2sc3c(c12)CCC3 the results were tim23-1 inh 5.5, TIM10 inh -17.6, Mot1-301 SUMO 625.8*, tim10-1 inh 1.1, PfHsp90 set2 12.9 and Yeast Mot1 SUMO -0.2.
For CC(=O)NCc1c(Cl)cccc1-n1cccc1 the results were tim23-1 inh -5.7, TIM10 inh -8.5, Mot1-301 SUMO 785.2*, tim10-1 inh 8.2, PfHsp90 set2 -1.1 and Yeast Mot1 SUMO -0.3.
Screening Cc1ccc(C(=O)c2cc([N+](=O)[O-])ccc2N2CCCCC2)cc1C returned tim23-1 inh 30.0, TIM10 inh -1.3, Mot1-301 SUMO 499.7*, tim10-1 inh 24.9, PfHsp90 set2 -22.1 and Yeast Mot1 SUMO -0.1.
For Nc1cc2cccnc2cc1Cl the results were PfHsp90 set2 -24.7.
For CNC(=O)c1ccccc1NC(=O)c1c(O)c2c([nH]c1=O)CCCC2 the results were tim23-1 inh 14.0, TIM10 inh 14.5, Mot1-301 SUMO 521.5*, tim10-1 inh 11.3, PfHsp90 set2 -7.8 and Yeast Mot1 SUMO 0.0.
O=[N+]([O-])c1cc(Cl)c2cccnc2c1O was read as tim23-1 inh -38.1, TIM10 inh 7.2, Mot1-301 SUMO -9.3, tim10-1 inh 9.8 and PfHsp90 set2 -44.0.
For O=C(COC(=O)c1cc(-c2ccc(Cl)s2)nc2ccccc12)NCc1ccco1 the results were tim23-1 inh 44.0, TIM10 inh 15.0, Mot1-301 SUMO 174.0 and tim10-1 inh 37.5.
`O=C(C1CCCN(S(=O)(=O)c2cnc[nH]2)C1)N1CCN(c2ccc(Cl)cc2)CC1` (centres undefined) gave tim23-1 inh 5.7, TIM10 inh 4.6, Mot1-301 SUMO 531.8*, tim10-1 inh -29.7, PfHsp90 set2 17.2 and Yeast Mot1 SUMO -0.7.
Screening O=C(O)C1CCCCN1C(=O)c1ccc(S(=O)(=O)N2CCCCCC2)cc1 (centres undefined) returned tim23-1 inh -3.1, TIM10 inh -1.0, Mot1-301 SUMO 130.8, tim10-1 inh 9.3 and PfHsp90 set2 -8.7.
Screening CCn1cc(C(=O)N2CCN(c3ccc(OC)cc3)CC2)c(=O)c2cc(S(=O)(=O)N3CCOCC3)ccc21 returned tim23-1 inh -7.7, TIM10 inh 4.5, Mot1-301 SUMO 798.4*, tim10-1 inh -1.8, PfHsp90 set2 -3.8 and Yeast Mot1 SUMO -0.9.
For CCOC(=O)CN1NC2(CCC(C(C)(C)C)CC2)NC1=S (centres undefined) the results were tim23-1 inh 5.2, TIM10 inh 11.9, Mot1-301 SUMO 500.0*, tim10-1 inh 37.3, PfHsp90 set2 1.0 and Yeast Mot1 SUMO -0.4.
Screening CC(Oc1ccc(Cl)cc1Cl)C(=O)NNC(=O)C(=O)N1CCCC1 (centres undefined) returned tim23-1 inh 4.8, TIM10 inh 4.5, Mot1-301 SUMO -1.6, tim10-1 inh 8.0 and PfHsp90 set2 4.2.
For CCOc1ccc(Cl)cc1S(=O)(=O)N1CCC(C(=O)NCc2cccnc2)CC1 the results were tim23-1 inh -10.8, TIM10 inh -5.0, Mot1-301 SUMO 365.8*, tim10-1 inh 5.0, PfHsp90 set2 0.7 and Yeast Mot1 SUMO -0.1.
For O=C(Oc1c(CN2CCOCC2)cc(Cl)c2cccnc12)c1ccccc1F the results were tim23-1 inh 24.9, TIM10 inh 24.6, Mot1-301 SUMO -6.8, tim10-1 inh 39.0 and PfHsp90 set2 9.9.
For CC1CCCCC1N=CC1=C(O)CC(C)(C)CC1=O (centres undefined) the results were tim23-1 inh 18.8, TIM10 inh 10.6, Mot1-301 SUMO 385.3*, tim10-1 inh -7.6, PfHsp90 set2 -11.1 and Yeast Mot1 SUMO 0.0.
`O=C(/C=C/NNC(=O)c1ccc(Br)cc1)c1ccccc1` gave tim23-1 inh 27.9, TIM10 inh 5.2, Mot1-301 SUMO 399.3*, tim10-1 inh 17.7, PfHsp90 set2 -12.9 and Yeast Mot1 SUMO 1.4.
`Cc1ccc(NC(=O)c2ncn(CCCN[C@H](C)c3cccc4ccccc34)n2)cc1C` gave PfHsp90 set2 -6.5.
